Screens: PubChem, National Center for Advancing Translational Sciences (NCATS)
Most compounds without a hit are left out; they make up all but 7.8% or so of the library.
MARV entry inh – inhibitors of Marburg virus binding or cell entry; Marburg virus pseudotyped entry inhibition, cell reporter; Potency, µM (titrated, usually from 37.8 µM), inactives show at the top dose activity change, negative = inhibition, most hits filed as inhibitors; actives 1.8% (n = 300,000); AID 540276; calls by dose curve; tested in HEK293 cells; note: potency is the fitted concentration of half-maximal effect
HCV inhibitor – HCV inhibition. Potency, µM (doses to about 41.8 µM), inactives show at the top dose activity change, negative = inhibition, most hits filed as inhibitors. Huh7.5.1 HCVcc-Cre infection, luciferase reporter, 44 h. AID 651820. actives 3.4% (n = 340,000); active = well fitted inhibition curve with a large enough effect; inconclusive = small, poorly fitted or top-dose-only effect, or another doubt; inactive = no such curve, though single readings can be large or run the other way; note: potency is the fitted concentration of half-maximal effect
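A cell-based infection assay in which seeded cells (1,000 per well) receive test compound after 4 h, are inoculated with HCVcc-Cre at approximately 0.5 moi, and are incubated 44 h before luminescence detection.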
HCMV antiviral – human cytomegalovirus inhibition; HFF cells, HCMV-luciferase reporter, 72 h; active compounds read low; activity change, negative = inhibition, % at 57.5 µM; actives 4.5% (n = 410,000); AID 1259415; in the data active = activity change below about -60%; inconclusive = no clear call, values can overlap the other calls; inactive = above about -39%
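Human foreskin fibroblasts infected with luciferase-reporter HCMV at MOI 1 PFU/cell, compounds at two doses. Luciferase measured 72 h post infection; normalized to buffer-only basal and Salinomycin (10uM) controls.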
Vaccinia mCherry – vaccinia inhibition (mCherry reporter). Vaccinia virus mCherry reporter infection, fluorescence. Potency, µM (highest dose often 36.5 µM), inactives show at the top dose activity change, negative = inhibition, usual class: inhibitors. actives 0.63% (n = 310,000); calls by dose curve; tested in A549 cells; note: potency is the fitted concentration of half-maximal effect; nearly all actives have a fitted effect of over 35% in size
Lassa entry inh – blocks Lassa virus binding to or entry into cells | Lassa virus pseudotype entry inhibition, cell reporter | Potency, µM (titrated, usually from 37.9 µM), without a hit: at the highest dose activity change, negative = inhibition, usual class: inhibitors | actives 1.2% (n = 300,000); calls by dose curve; tested in HEK293 cells; note: potency is the fitted concentration of half-maximal effect; nearly all actives have a fitted effect of over 50% in size
VACV Venus inh – inhibitors of vaccinia virus (Venus reporter). Vaccinia virus Venus reporter expression, fluorescence. Potency, µM (series often up to 36.5 µM), for the others: top-dose activity change, negative = inhibition, usual class: inhibitors. actives 0.46% (n = 330,000); calls by dose curve; tested in A549 cells; note: potency is the fitted concentration of half-maximal effect; nearly all actives have a fitted effect of over 30% in size
Starred values were filed as active, the others as inactive; [ ] = dose if it differs, or a comment. % is set by controls: 0 for no effect and ±100 for the full control effect.

Nc1c(Br)cc(Br)c2c1-c1ccc([N+](=O)[O-])cc1C2 was read as MARV entry inh 6%, HCV inhibitor inconclusive, HCMV antiviral -80*, Vaccinia mCherry inactive, Lassa entry inh 17% and VACV Venus inh -13%.
Screening O=C(Cn1ncc2c3ccccc3n(Cc3ccccc3F)c2c1=O)NC1CCCCCC1 returned MARV entry inh -7%[46.1 µM], HCMV antiviral 6, Vaccinia mCherry inconclusive, Lassa entry inh -9%[46.1 µM] and VACV Venus inh inconclusive.
Cc1ccc(C)c(N2CCN(C(=O)c3cc4sccc4n3C)CC2)c1 was read as MARV entry inh 18µM*, HCV inhibitor inconclusive, HCMV antiviral -30 and Lassa entry inh inconclusive.
`O/N=C/c1cn(-c2ccccc2)nc1-c1cccnc1` gave MARV entry inh 0.79µM*, HCV inhibitor inconclusive, HCMV antiviral -14, Vaccinia mCherry inactive, Lassa entry inh 4% and VACV Venus inh -14%.
O=C(NCCN1CCOCC1)c1ccc2ccccc2c1 was read as MARV entry inh inconclusive, HCV inhibitor 10%, HCMV antiviral -30, Vaccinia mCherry -14%, Lassa entry inh 1% and VACV Venus inh -20%.
For COc1ccc(-c2cc(=O)c3ccccc3o2)cc1OC the results were Vaccinia mCherry inactive and VACV Venus inh 0%.
Screening CCOC(=O)c1noc2nc(C)n(Cc3cccc(C#N)c3)c(=O)c12 returned HCMV antiviral -12, Vaccinia mCherry -9%, Lassa entry inh 2%[46.1 µM] and VACV Venus inh -12%.
Screening Cc1ccc(Cl)cc1NC(=O)CCc1c(C)nc2c3cccnc3nn2c1C returned MARV entry inh 1%[46.1 µM], HCMV antiviral -8, Vaccinia mCherry -11%, Lassa entry inh -12%[46.1 µM] and VACV Venus inh -4%.
`COc1ccc(C2=NCC(C)n3nc4cc(C(F)(F)F)ccc4c32)cc1` (configuration not stated) gave HCMV antiviral 87.
For COc1ccccc1NC(=O)c1sc2ncn(Cc3ccc(C)cc3)c(=O)c2c1C the results were MARV entry inh 0%, HCV inhibitor -22%, HCMV antiviral inconclusive, Vaccinia mCherry inactive, Lassa entry inh 3% and VACV Venus inh -9%.
Screening COc1ccc(Cl)cc1NC(=O)COC(=O)C1=NNC(=O)CC1 returned MARV entry inh 8%, HCV inhibitor inconclusive, HCMV antiviral -67*, Vaccinia mCherry inactive, Lassa entry inh inconclusive and VACV Venus inh -17%.
Cc1ccc2c(c1)cc(CN(C)Cc1nc(C)cs1)c(=O)n2C was read as Vaccinia mCherry -13% and VACV Venus inh -11%.
`Oc1cc(NCCN2CCOCC2)cc2cccnc12` gave HCMV antiviral -87*.
`O=[N+]([O-])c1cccc(NC(=S)NCCc2ccccc2)c1` gave MARV entry inh inconclusive, HCV inhibitor 13µM*, HCMV antiviral -95*, Vaccinia mCherry inconclusive, Lassa entry inh -5% and VACV Venus inh -21%.
COc1cc(OC)cc(-c2cc3c(Nc4ccc(OC)nc4)nccc3n2C)c1 was read as HCMV antiviral -31.
Screening CC1CCCN(c2ncnc3c2cnn3-c2ccc(F)cc2)C1 (configuration not stated) returned HCMV antiviral -80*, Vaccinia mCherry 7%, Lassa entry inh -5%[46.1 µM] and VACV Venus inh 0%.
COc1ccc(O)c(/C=N/n2c(-c3ccco3)csc2=Nc2cccnc2)c1 was read as MARV entry inh -2%, HCV inhibitor -1%, HCMV antiviral 40, Vaccinia mCherry -27%, Lassa entry inh inconclusive and VACV Venus inh -15%.
`CCn1c(=O)c2cc(C(=O)N(CCN(C)C)Cc3ccccc3)sc2c2ccccc21` gave MARV entry inh 4%[46.1 µM], HCMV antiviral inconclusive, Vaccinia mCherry inconclusive, Lassa entry inh 23%[46.1 µM] and VACV Venus inh -19%.
For CC(C)CN(CC(C)C)CC(O)Cn1cc(/C=C/C(=O)c2ccccc2)c2ccccc21 (configuration not stated) the results were MARV entry inh 2%[46.1 µM], HCMV antiviral 23, Vaccinia mCherry -23%, Lassa entry inh inconclusive and VACV Venus inh -14%.
Screening CCOc1ccc(NS(=O)(=O)c2cc(NC(=O)c3cccc(C)c3)ccc2Cl)cc1 returned MARV entry inh inconclusive, HCV inhibitor 11µM*, HCMV antiviral inconclusive, Vaccinia mCherry inconclusive, Lassa entry inh 16µM* and VACV Venus inh 13µM*.
`Cc1ccc(N(C)C(=O)c2cc(S(=O)(=O)N3CCOCC3)cn2C)cc1` gave HCMV antiviral -22, Vaccinia mCherry -10%, Lassa entry inh -1%[46.1 µM] and VACV Venus inh -9%.
`CC(C)(C)c1ccc(OCc2ccc(C(=O)N/N=C3\CC4CC=CC34)cc2)cc1` (configuration not stated) gave MARV entry inh 0%, HCV inhibitor inconclusive, HCMV antiviral -68*, Vaccinia mCherry inactive, Lassa entry inh -19% and VACV Venus inh -10%.
COc1cccc([C@@H]2Oc3ccc(Br)cc3C(=O)[C@@H]2OC(=O)N[C@H](C)C2CCCCC2)c1 was read as MARV entry inh -30%[14.2 µM].
Screening Cc1cccc(C)c1NC(=O)C(=O)NCCCN1CCOCC1 returned MARV entry inh 22%, HCV inhibitor 1%, HCMV antiviral -23, Vaccinia mCherry 6.3µM*, Lassa entry inh 22% and VACV Venus inh 2µM*.
For CCc1ccc2nc(N(CCCN(C)C)C(=O)c3ccc(S(=O)(=O)N4CCc5ccccc5C4)cc3)sc2c1 the results were MARV entry inh inconclusive, HCV inhibitor inconclusive, HCMV antiviral -62*, Vaccinia mCherry -10%, Lassa entry inh -17% and VACV Venus inh -23%.
COc1ccc(-c2sc3ccc(N4CCOCC4)cc3c2C#CC(C)(C)O)cc1 was read as HCV inhibitor inconclusive, HCMV antiviral -32, Vaccinia mCherry inactive and VACV Venus inh -29%.
Screening CCOC(=O)c1c(C)n(C)c2ccc(OCC(O)Cn3c(C)nc4ccccc43)cc12 (configuration not stated) returned MARV entry inh inconclusive, HCV inhibitor 10µM*, HCMV antiviral -60* and Lassa entry inh inconclusive.
COc1cc(NC(=O)N2CCN(c3cc(-c4noc(C)n4)ccc3C)CC2)cc(OC)c1OC was read as HCMV antiviral -6, Vaccinia mCherry -14%, Lassa entry inh -1%[46.1 µM] and VACV Venus inh -17%.
For COc1ccc(C(=O)C2CCCN(C(=O)CCc3ccccn3)C2)c(C)c1 (configuration not stated) the results were HCV inhibitor inconclusive and HCMV antiviral -12.
For CCc1cc(C(=O)NNC(=O)CCl)sc1C the results were MARV entry inh inconclusive, HCV inhibitor -15%, HCMV antiviral -64* and Lassa entry inh inconclusive.
`S=C(NCCc1ccccc1)Nc1ccc(Nc2ccccc2)cc1` gave MARV entry inh inconclusive, HCV inhibitor 11µM*, HCMV antiviral -27, Vaccinia mCherry -21%, Lassa entry inh inconclusive and VACV Venus inh -16%.
